In PubChem BioAssay (EPA / NIEHS) one finds outcome and AC50 data, which are given here for 40 compounds.

Structures are written as SMILES. The source made the active and inactive calls. How the source made its calls: active means hit-call score of the fitted dose curve at least 0.9, where 1 is the maximum; inactive means score below 0.9.

The target in the experiment is X-box-binding protein 1 (Homo sapiens) (UniProt P17861). Nature of the experiment: ATG_Xbp1_CIS: Attagene CIS-FACTORIAL HepG2 Assay for human X-box Binding Protein 1 (XBP1) (AID 2282972). The note with it: HepG2 XBP1 cis-element reporter, Attagene multiplex; actives raise or lower the signal. On the procedure: ATG_CIS is a cell-based, multiplexed-readout assay that uses HepG2, a human liver cell line, with measurements taken at 24 hours after chemical dosing in a 24-well plate.ATG_Xbp1_CIS is one of 52 assay component(s) measured or calculated from the ATG_CIS assay. It is designed to make measurements of mRNA induction, a form of inducible reporter, as detected with fluorescence intensity signals by Reverse transcription polymerase chain reaction (RT-PCR) and Capillary electrophoresis technology.Data from the assay component ATG_Xbp1_CIS was analyzed into 1 assay endpoint. This assay endpoint, ATG_Xbp1_CIS, was analyzed with bidirectional fitting relative to DMSO as the negative control and baseline of activity. Using a type of inducible reporter, measures of mRNA for gain or loss-of-signal activity can be used to understand the reporter gene at the transcription factor-level as they relate to the gene XBP1. Furthermore, this assay endpoint can be referred to as a primary readout, because this assay has produced multiple assay endpoints where this one serves a reporter gene function. To generalize the intended target to other relatable targets, this assay endpoint is annotated to the dna binding intended target family, where the subfamily is basic leucine zipper.
Sequence of X-box-binding protein 1 (Homo sapiens) (P17861 whole entry, looked up): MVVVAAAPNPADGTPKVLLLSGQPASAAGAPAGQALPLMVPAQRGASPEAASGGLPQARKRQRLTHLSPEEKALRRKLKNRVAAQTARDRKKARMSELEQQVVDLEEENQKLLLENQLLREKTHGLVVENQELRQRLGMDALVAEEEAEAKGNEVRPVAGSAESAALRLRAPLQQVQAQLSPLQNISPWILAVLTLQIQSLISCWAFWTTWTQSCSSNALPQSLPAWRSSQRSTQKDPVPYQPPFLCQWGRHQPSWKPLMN
Human liver HepG2 cells are transiently transfected with multiple reporter transcription units (MRTUs) in 6-well plates using FuGene 6 reagent (Roche; 3 ml FuGene/1 mg DNA). The MRTU constructs are regulated by a cis-regulating element (promoter). […] A major difference between the CIS and TRANS system is that in CIS activities of endogenous TFs are measured, whereas the TRANS assay evaluates changes in activities of exogenous, chimeric NR-Gal4 proteins. […] At the end of 24 hour incubation, total RNA was isolated using TriZol reagent (Invitrogen). The isolated RNA is then reverse-transcribed using oligo(dT) primer and Mo-MLV reverse transcriptase (Invitrogen) with DNAse I (Ambion) treatment for 30 min. The one-tenth of the produced cDNA was amplified by PCR using Taq DNA polymerase (Invitrogen) and two reporter sequence-specific primers. The PCR products were fluorescently labeled by primer extension with 6-arboxyfluorescein (6-FAM) 5'-labeled reporter sequence-specific primer (2 min at 95 C, 20 s at 68 C and 10 min at 72 C) and these products were digested with 5U of HpaI (New England Biolabs) for 2h at 37 C. The fragments were purified using Qiaquick PCR columns (Qiagen), analyzed on an ABI 3130xL genetic analyzer (Applied Biosystems) with peak positions identified by using a set of X-rhodamine (ROX)-labeled MapMarker1000 molecular weight standards (BioVentures). The raw capillary electrophoresis data was processed using Attagraph software (Attagene).
`CCCCCC1=CCCC1=O`: the result was inactive. For the compound `C[N+](C)(C)CCCNS(=O)(=O)C(F)(F)C(F)(F)C(F)(F)C(F)(F)C(F)(F)C(F)(F)C(F)(F)C(F)(F)F`, the compound was called inactive. Regarding `CC(=O)CCC1=C(C)CCCC1(C)C`, the call was inactive. One may read the AC50 as the midpoint of the concentration-response curve, whichever way the signal moves. With `CCCCCC[C@@H](O)C/C=C\CCCCCCCC(=O)OCC(O)CO` (stereo not given in full), the AC50 was 175 µM (active).

`CCN1CCCC1=O`: the compound was classed as inactive. For `O=C(O)C(F)(F)C(F)(F)C(F)(F)C(F)(F)C(=O)O`, the result was inactive.

On to `CCN(CC)c1cccc(C)c1`, for which the outcome was inactive. Regarding `Cc1c[nH]c(=O)[nH]c1=O`, the compound was called inactive. `COc1cc(C)ccc1O`: the result was inactive. Regarding `CCCC/C=C/C=C\C=O`, the AC50 is 178 µM (active).

For the compound `CCOC(=O)OC(=O)OCC`, the call was inactive. Consider `CCCCCCC=O`, for which the call was inactive. With `CCCCOCCOCCOC(C)=O`, the call was inactive.

For the compound `COC(=O)c1ccccc1C`, the compound was called inactive. On to `CCCCCCCC(=O)OCC(COC(=O)CCCCCCC)OC(=O)CCCCCCC`, for which the call was inactive. Turning to `CCCCNS(=O)(=O)c1ccccc1`, the outcome was inactive. Still for that read-out and setting: in the case of `CC1CC(=O)CC(C)(C)C1` (stereo not given) it was “inactive”. As to `CC(C)c1cccc(C(C)C)c1N`, the result was inactive. `Nc1nc(N)nc(-c2ccccc2)n1`: the compound was called inactive. Regarding `Nc1ccc(Cl)c(N)c1`, the outcome was inactive.

Consider `C=C(C)C1CC=C(C)CC1` (stereo not given), for which the result was inactive.

As for `CC(C)c1cc(C(C)C)cc(C(C)C)c1`, the compound was classed as inactive. Take `CCCCCCCOC(=O)c1ccc(O)cc1`: the concentration at half-maximal activity (AC50) is 45.1 µM (active). As for `CCc1cccc(CC)c1`, the compound was called inactive. For `Oc1ccc(-c2ccccc2)c(Cl)c1`, the AC50 was 33.4 µM (active). As to `CCCCCCCCC(CO)CCCCCC` (stereo not given), the compound was classed as inactive. In the case of `C=C(C)C(=O)OCC(O)COc1ccc(C(C)(C)c2ccc(OCC(O)COC(=O)C(=C)C)cc2)cc1` (stereo not given), the AC50 was 26.3 µM (active). On to `C=CC(=O)OCC(C)OCC(C)OCC(C)OC(=O)C=C` (stereo not given), for which the compound was called inactive.

As for `C[Si]1(C)O[Si](C)(C)O[Si](C)(C)O[Si](C)(C)O[Si](C)(C)O1`, the call was inactive. With `CCCCOCCOC(=O)COc1ccc(Cl)cc1Cl`, the result was inactive.

As to `CCCCCCCCCCCCCc1ccccc1`, the compound was called inactive. Regarding `CCN1CN(CC)CN(CC)C1`, the AC50 was 162 µM (active). On to `CC/C=C\C/C=C\C/C=C\CCCCCCCC(=O)OC`, for which the call was inactive. Regarding `CCNc1nc(NC(C)(C)C)nc(OC)n1`, the compound was classed as inactive. In the case of `CCc1occc(=O)c1O`, the call was inactive.

Consider `[Cl][Sc]([Cl])[Cl]`, for which the outcome was inactive. With `CCCCC1CCC(=O)O1` (stereo not given), the result was inactive. The same measure, in the same setting: as for `C=C(C)C1CC=C(C)C(OC(C)=O)C1` (stereo not given), the entry is “inactive”; as for `O=C1c2ccccc2C(=O)c2cc(S(=O)(=O)O)ccc21`, “inactive”. In the case of `Oc1ccc(/C=C/c2cc(O)cc(O)c2)cc1`, the compound was called inactive.
